Read-out in assay [1]: C-C motif chemokine 2 (Homo sapiens) (UniProt P13500)
Briefly: BSK_KF3CT_MCP1: BioMAP Diversity Plus: KF3CT Assay for Monocyte Chemoattractant Protein 1 (MCP1/CCL2) Biomarker Activity (AID 2283073). To be noted: primary human keratinocytes with fibroblasts; actives raise or lower the signal. An outline of the steps:
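Human keratinocyte plus foreskin fibroblast primary co-culture exposed to chemical for 24 h. MCP-1 levels measured by ELISA. Bidirectional curve fitting relative to DMSO negative control as baseline.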

Read-out in assay [2]: Matrix Metallopeptidase 9 (MMP9), MMP9 (gene 4318)
Briefly: BSK_KF3CT_MMP9: BioMAP Diversity Plus: KF3CT Assay for Matrix Metallopeptidase 9 (MMP9) Biomarker Activity (AID 2283074).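 As to AC50: MMP9 protein level quantified by ELISA in the co-culture.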 As to conditions: primary human keratinocytes with fibroblasts; actives raise or lower the signal. Summed up: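 Values come from bidirectional fitting relative to DMSO of MMP-9 levels, which were measured by ELISA. Measurements were taken 24 h after chemical dosing of a keratinocyte and foreskin fibroblast co-culture.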

Read-out in assay [3]: urokinase plasminogen activator (uPA), PLAU (gene 5328)
Briefly: BSK_KF3CT_uPA: BioMAP Diversity Plus: KF3CT Assay for urokinase plasminogen activator (uPA) Biomarker Activity (AID 2283075). To be noted: primary human keratinocytes with fibroblasts; actives raise or lower the signal. Summed up: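 Values derive from bidirectional fitting against DMSO controls. Keratinocyte/foreskin fibroblast co-cultures received chemical; 24 h later uPA was detected by ELISA, with SRB total-protein staining in parallel wells for overt cytotoxicity.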

Read-out in assay [4]: CD40, CD40 (gene 958)
In words: BSK_LPS_CD40: BioMAP Diversity Plus: LPS Assay for CD40 Biomarker Activity (AID 2283076). As to conditions: primary human HUVEC with PBMC; actives raise or lower the signal. An outline of the steps:
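Primary human umbilical vein endothelial cells co-cultured with peripheral blood mononuclear cells, LPS-stimulated, were dosed with chemical and read 24 h later. CD40 levels were measured by ELISA and fitted bidirectionally against DMSO as negative control and baseline.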

Read-out in assay [5]: E-selectin (Homo sapiens) (UniProt P16581)
In words: BSK_LPS_Eselectin: BioMAP Diversity Plus: LPS Assay for Eselectin Biomarker Activity (AID 2283077). As to conditions: primary human HUVEC with PBMC; actives raise or lower the signal. Summed up: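 Human umbilical vein endothelial cells co-cultured with peripheral blood mononuclear cells under LPS stimulation; E-selectin measured by ELISA 24 h after chemical dosing. Activity fitted bidirectionally against DMSO as negative control and baseline.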

Read-out in assay [6]: Interleukin-8 (IL8), CXCL8 (gene 3576)
Briefly: BSK_LPS_IL8: BioMAP Diversity Plus: LPS Assay for Interleukin-8 (IL8) Biomarker Activity (AID 2283078). To be noted: primary human HUVEC with PBMC; actives raise or lower the signal. Summed up: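 Human umbilical vein endothelial cells co-cultured with PBMC were stimulated with LPS; IL-8 levels were measured by ELISA 24 h after chemical dosing. Activity was fitted bidirectionally against DMSO as negative control and baseline.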

The nature of assay [7]: BSK_LPS_SRB: Viability Assessment in the BioMAP Diversity Plus: LPS Assay (AID 2283079).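 Also: total protein by sulforhodamine B absorbance as a cytotoxicity measure; measured one day after compound addition; fitted in both directions against DMSO so loss or gain of signal counts.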 To be noted: primary human HUVEC with PBMC. Summed up: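 Human umbilical vein endothelial cells co-cultured with PBMC (LPS system) were dosed for 24 h. Total protein was stained with 0.1% sulforhodamine B after 10% TCA fixation, read at 560 nm, and fitted bidirectionally against DMSO baseline.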

Read-out in assay [8]: Interleukin-1 alpha (IL1a), IL1A (gene 3552)
Briefly: BSK_LPS_IL1a: BioMAP Diversity Plus: LPS Assay for Interleukin-1 alpha (IL1a) Biomarker Activity (AID 2283080). To be noted: primary human HUVEC with PBMC; actives raise or lower the signal. Summed up: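 Human umbilical vein endothelial cells co-cultured with peripheral blood mononuclear cells were LPS-stimulated and exposed to test chemicals for 24 h. IL-1 alpha was quantified by ELISA, with bidirectional curve fitting against DMSO as the negative control and baseline.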

Read-out in assay [9]: Monocyte Chemoattractant Protein-1 (MCP1), CCL2 (gene 6347)
In words: BSK_LPS_MCP1: BioMAP Diversity Plus: LPS Assay for Monocyte Chemoattractant Protein-1 (MCP1) Biomarker Activity (AID 2283081).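 As to AC50: co-culture stimulated with LPS; secreted MCP-1 protein quantified by ELISA in culture supernatant.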 As to conditions: primary human HUVEC with PBMC; actives raise or lower the signal. An outline of the steps: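 HUVEC plus PBMC co-culture (human primary cells, LPS system) exposed to test chemical for 24 h; MCP-1 measured by ELISA. Bidirectional curve fitting against DMSO baseline; parallel SRB total-protein staining flags overt cytotoxicity.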

Assay [10] in a line: BSK_LPS_PGE2: BioMAP Diversity Plus: LPS Assay for Prostaglandin E2 (PGE2) Biomarker Activity (AID 2283082). To be noted: primary human HUVEC with PBMC; actives raise or lower the signal. An outline of the steps: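 PGE2 release measured by ELISA in an LPS-activated co-culture of human umbilical vein endothelial cells and peripheral blood mononuclear cells, read at 24 h post-dosing. DMSO served as baseline for bidirectional curve fitting.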

Read-out in assay [11]: Macrophage colony-stimulating factor (MCSF), CSF1 (gene 1435)
Briefly: BSK_LPS_MCSF: BioMAP Diversity Plus: LPS Assay for Macrophage colony-stimulating factor (MCSF) Biomarker Activity (AID 2283083). As to conditions: primary human HUVEC with PBMC; actives raise or lower the signal. Summed up:
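Human umbilical vein endothelial cells co-cultured with peripheral blood mononuclear cells were exposed to compound for 24 h. M-CSF levels were measured by ELISA, and bidirectional curve fitting used DMSO as the negative control and baseline.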

Read-out in assay [12]: Tissue Factor, F3 (gene 2152)
In words: BSK_LPS_TissueFactor: BioMAP Diversity Plus: LPS Assay for Tissue Factor Biomarker Activity (AID 2283084). To be noted: primary human HUVEC with PBMC; actives raise or lower the signal. Summed up: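 Human umbilical vein endothelial cells co-cultured with peripheral blood mononuclear cells were dosed and stimulated with LPS. Cell-surface CD142 was quantified by ELISA at 24 h. Activity was fitted bidirectionally against DMSO baseline.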

Read-out in assay [13]: Tumor necrosis factor (Homo sapiens) (UniProt P01375)
Briefly: BSK_LPS_TNFa: BioMAP Diversity Plus: LPS Assay for Tumour Necrosis Factor alpha (TNFa) Biomarker Activity (AID 2283085).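 As to AC50: TNFa protein level quantified by ELISA in the co-culture.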 To be noted: primary human HUVEC with PBMC; actives raise or lower the signal. An outline of the steps: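 TNFa was quantified by ELISA in LPS-activated co-cultures of human endothelial cells and PBMC, 24 h post-dosing. Both increases and decreases versus DMSO were fitted.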

Read-out in assay [14]: Vascular cell adhesion molecule 1 (VCAM1), VCAM1 (gene 7412)
Briefly: BSK_LPS_VCAM1: BioMAP Diversity Plus: LPS Assay for Vascular cell adhesion molecule 1 (VCAM1) Biomarker Activity (AID 2283086). To be noted: primary human HUVEC with PBMC; actives raise or lower the signal. Summed up: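 VCAM-1 quantified by ELISA in an LPS-activated co-culture of human endothelial cells and peripheral blood mononuclear cells, read 24 h post-treatment. Fitted in both directions versus DMSO; parallel SRB staining flags overt cytotoxicity.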

Read-out in a further assay: CD38, CD38 (gene 952)
Briefly: BSK_SAg_CD38: BioMAP Diversity Plus: SAg Assay for CD38 Biomarker Activity (AID 2283087). As to conditions: primary human HUVEC with PBMC; actives raise or lower the signal. An outline of the steps: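 CD38 quantified by ELISA (fluorescence) in a superantigen-activated endothelial cell–PBMC co-culture at 24 h post-dose. Activity fitted in both directions relative to DMSO; parallel SRB and Alamar Blue cytotoxicity read-outs.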

Read-out in assay [15]: CD40, CD40 (gene 958)
Briefly: BSK_SAg_CD40: BioMAP Diversity Plus: SAg Assay for CD40 Biomarker Activity (AID 2283088). To be noted: primary human HUVEC with PBMC; actives raise or lower the signal. An outline of the steps:
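Human umbilical vein endothelial cells co-cultured with PBMC; CD40 levels measured by ELISA with fluorescence read-out 24 h after chemical dosing. Gain or loss of signal fitted bidirectionally against DMSO baseline.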

Read-out in the next assay: CD69, CD69 (gene 969)
Briefly: BSK_SAg_CD69: BioMAP Diversity Plus: SAg Assay for CD69 Biomarker Activity (AID 2283089).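 As to AC50: cell surface CD69 protein quantified by ELISA with fluorescence detection.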 To be noted: primary human HUVEC with PBMC; actives raise or lower the signal. An outline of the steps: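 HUVEC co-cultured with PBMC were dosed with chemical, and CD69 was measured by ELISA with fluorescence read-out 24 h later. Bidirectional curve fitting used DMSO as negative control and activity baseline.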

Read-out in assay [16]: Monocyte Chemoattractant Protein-1 (MCP1), CCL2 (gene 6347)
In words: BSK_SAg_MCP1: BioMAP Diversity Plus: SAg Assay for Monocyte Chemoattractant Protein-1 (MCP1) Biomarker Activity (AID 2283090). To be noted: primary human HUVEC with PBMC; actives raise or lower the signal. An outline of the steps:
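Values derive from bidirectional fitting of ELISA-measured MCP1 against DMSO controls. Readings were taken 24 h after dosing human vascular endothelial cells co-cultured with peripheral blood mononuclear cells under superantigen stimulation.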

Read-out in assay [17]: E-selectin (Homo sapiens) (UniProt P16581)
In words: BSK_SAg_Eselectin: BioMAP Diversity Plus: SAg Assay for Eselectin Biomarker Activity (AID 2283091). As to conditions: primary human HUVEC with PBMC; actives raise or lower the signal. An outline of the steps:
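HUVEC co-cultured with PBMC, compound dosed then read at 24 h; E-selectin measured by ELISA. Activity fitted bidirectionally against DMSO as negative control and baseline.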

By AC50 is commonly meant the concentration at which the activity in the assay is half-maximal.

Activity calls are given as the source filed them. The calls were made as follows: active = hit-call score of the fitted dose curve at least 0.9, where 1 is the maximum; inactive = score below 0.9.

Chain of Tumor necrosis factor (Homo sapiens) (P01375 whole entry, looked up): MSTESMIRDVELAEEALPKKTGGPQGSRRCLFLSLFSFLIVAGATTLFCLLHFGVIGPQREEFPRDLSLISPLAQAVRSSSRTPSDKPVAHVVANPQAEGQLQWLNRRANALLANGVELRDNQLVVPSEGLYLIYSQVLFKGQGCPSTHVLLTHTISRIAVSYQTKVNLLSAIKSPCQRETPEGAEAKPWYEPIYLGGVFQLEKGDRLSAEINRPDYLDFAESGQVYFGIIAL
Chain of E-selectin (Homo sapiens) (P16581 whole entry, looked up): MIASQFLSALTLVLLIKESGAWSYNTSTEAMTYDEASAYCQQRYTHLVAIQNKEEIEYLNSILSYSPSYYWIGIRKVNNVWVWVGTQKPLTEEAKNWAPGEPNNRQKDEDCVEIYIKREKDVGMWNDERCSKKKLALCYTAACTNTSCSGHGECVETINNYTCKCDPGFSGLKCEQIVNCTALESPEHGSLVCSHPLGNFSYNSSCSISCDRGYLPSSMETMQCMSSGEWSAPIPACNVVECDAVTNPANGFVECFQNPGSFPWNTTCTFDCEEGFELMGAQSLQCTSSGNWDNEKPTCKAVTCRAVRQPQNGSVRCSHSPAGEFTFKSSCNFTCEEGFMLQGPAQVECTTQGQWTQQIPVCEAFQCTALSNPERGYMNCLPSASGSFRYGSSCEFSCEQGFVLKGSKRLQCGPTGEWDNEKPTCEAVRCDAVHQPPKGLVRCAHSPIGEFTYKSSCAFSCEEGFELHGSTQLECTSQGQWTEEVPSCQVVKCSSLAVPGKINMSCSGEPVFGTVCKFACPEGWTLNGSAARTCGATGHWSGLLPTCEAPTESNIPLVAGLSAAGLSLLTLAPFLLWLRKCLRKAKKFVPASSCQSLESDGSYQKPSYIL

Turning to `Clc1ccccc1C(c1ccccc1)(c1ccccc1)n1ccnc1`, the AC50 in assay [1] is 7.25 µM (active); in assay [2], 5.43 µM (active); in assay [3] it was 9.72 µM (active); with CD40, CD40 (gene 958) [4] it was 14.7 µM (active); in [5], 30.7 µM (active); in assay [6], 30.9 µM (active). Moreover, the AC50 was 23.1 µM (active) in assay [7]; 30.5 µM (active) in [8]; 29.7 µM (active) in assay [9]; 5.45 µM (active) in [10]; 28.3 µM (active) in [11]; 31.9 µM (active) in [12]. The AC50 was 32.9 µM (active) in assay [13]; 22.4 µM (active) in assay [14]; 25.9 µM (active) in the assay with CD38, CD38 (gene 952); 20 µM (active) in the assay with CD40, CD40 (gene 958) [15]; 24.3 µM (active) in the assay with CD69, CD69 (gene 969); 26.1 µM (active) in [16]. Also, the AC50 in assay [17] is 14 µM (active).

As for `O=C(O)c1ccccc1-n1cc(C(=O)O)c(=O)c2cc(Nc3c(F)cc(F)cc3Cl)c(Cl)cc21`, the outcome was “inactive” in assay [1]; “inactive” in [2]; “inactive” in [3]; “inactive” with CD40, CD40 (gene 958) [4]; “inactive” in assay [5]; “inactive” in assay [6]. Besides, the result in [7], in assay [8], in assay [9], in assay [10], in assay [11] and in assay [12] was inactive. Besides, the outcome in [13] was “inactive”; in assay [14], “inactive”; with CD38, CD38 (gene 952), “inactive”; with CD40, CD40 (gene 958) [15], “inactive”; in the assay with CD69, CD69 (gene 969), “inactive”; in [16] it was “inactive”. In addition, the outcome in assay [17] was inactive.

On to `Oc1ccc2ccccc2c1`, for which the result in assay [1], in assay [2], in [3], in assay [6], in [7] and in [8] was inactive. Moreover, the outcome in assay [9] was “inactive”; in [11], “inactive”; in [12] it was “inactive”; in [13], “inactive”; in assay [14] it was “inactive”; with CD40, CD40 (gene 958) [15] it was “inactive”. Moreover, the outcome with CD69, CD69 (gene 969) is “inactive”; in assay [16] it was “inactive”. Moreover, the half-maximal activity concentration (AC50) was 22.1 µM (active) with CD40, CD40 (gene 958) [4]; 16.1 µM (active) in assay [5]; 13.2 µM (active) in [10]; 10.8 µM (active) in assay [17].

Source of the values: PubChem BioAssay (EPA / NIEHS).
